High-throughput results deposited in PubChem BioAssay by National Center for Advancing Translational Sciences (NCATS).
Only some compounds are listed: those with a hit (about 7.9% of all), similar ones and a draw of the others.
KB-3-1 cytotox: KB-3-1 parental cell cytotoxicity. KB-3-1 viability, CellTiter-Glo ATP luminescence, 72 h. Potency, µM (doses to about 46.1 µM), most hits filed as cytotoxic. 400,000 tested, 1.4% active. AID 1347075; also: % is scaled to controls: 0 for no effect and ±100 for the full control effect; nearly all actives have a fitted effect of over 60% in size
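KB-3-1 cells, DMEM (no phenol red) + 10% FBS; compound by pin transfer, 72 h, 37 °C. Readout: CellTiter-Glo luminescence after 10 min. Data normalized, curve-fitted.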
HT1080 IDH1KD tx: toxicity to HT-1080 IDH1 knockdown cells (counter line). HT-1080 IDH1 knockdown viability, ATP luminescence, 48 h. AID 686971. Potency, µM (series often up to 46.1 µM), for the others: top-dose activity, negative = toxicity, actives largely listed as cytotoxic. 360,000 tested, 2% active;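 also: 0% = DMSO wells and -100% = cell-free medium wells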
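Cytotoxicity counter-line: IDH1KD HT-1080, 48 h, CellTiter-Glo. Curves classed by r2, magnitude and activity.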
HT1080NT lethal: kills 2HG-producing HT-1080-NT fibrosarcoma cells; 360,000 tested, 1.6% active; AID 686970; HT-1080-NT fibrosarcoma viability, CellTiter-Glo ATP luminescence, 48 h; Potency, µM (titrated, usually from 46.1 µM), inactives show top-dose activity, negative = less viability, usual class: cytotoxic;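 also: NT is the 2HG producing partner of a matched IDH1 knockdown line; 0% = DMSO-treated cells and -100% = media-only wells without cells; nearly all actives have a fitted effect of over 55% in size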
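Viability by CellTiter-Glo luminescence after 48 h compound exposure at 37C of HT-1080-NT cells (750/well, RPMI, 5% FBS). % activity scaled between DMSO wells and medium-only wells, then curve-fitted and categorized by curve class.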
SW480 rerep: induces DNA re-replication in SW480 colon adenocarcinoma cells. SW480 DNA re-replication, Hoechst DNA content imaging, 48 h. Potency, µM (doses to about 46.1 µM), without a hit: top-dose re-replication activation, hits mostly activators. 340,000 tested, 1.8% active. AID 624297; also: % of control where 0% means no effect; nearly all actives have a fitted effect of over 55% in size
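First, 250 cells per well were seeded. Next, compound or vehicle (23 nL) was pinned in, plates sat 48 hr at 37 C. Finally Hoechst was added for 40 min before fluorescence scanning.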
KB-V1 cytotox: KB-V1 MDR subline cytotoxicity; KB-V1 MDR cells viability, CellTiter-Glo, 72 h; Potency, µM (titrated, usually from 46.1 µM), hits mostly cytotoxic; 400,000 tested, 3.4% active; also: % is scaled to controls: 0 for no effect and ±100 for the full control effect; nearly all actives have a fitted effect of over 60% in size
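KB-V1, DMEM (no phenol red) + 10% FBS; cpd pin-transferred, titration series; 72 h, 37 degrees C; CellTiter-Glo, luminescence. Data normalized, curve-fit.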
MCF10A rerep: inducers of DNA re-replication in MCF 10A breast cells. MCF 10A DNA re-replication, Hoechst nuclear intensity, 48 h. Potency, µM (top dose mostly 46.1 µM), for inactives: top-dose activity, positive = re-replication, actives largely listed as activators. 350,000 tested, 2.9% active; also: % of control where 0% means no effect; nearly all actives have a fitted effect of over 50% in size
Numbers without * were called inactive; i = inactive; ? = inconclusive; nt = not tested or not shown; [ ] = another dose, or the depositor's remark. Calls follow the shape of the dose curve; as a rule, active = well fitted curve in the direction sought with a large enough effect; inconclusive = small, poorly fitted or top-dose-only effect, or another doubt; inactive = no such curve, though single readings can be large; an effect the other way counts as inactive or inconclusive. Potency is read from the fitted curve at half-maximal effect.

SMILES	KB-3-1 cytotox	HT1080 IDH1KD tx	HT1080NT lethal	SW480 rerep	KB-V1 cytotox	MCF10A rerep
COC(CNC(=O)c1ccc2c(c1)nc(C)n2-c1cccc(C)c1)OC	i	5%	27%	6%	i	-2%
O=C(N/N=C/c1ccc(N2CCOCC2)o1)c1ccccc1[N+](=O)[O-]	i	19%	21%	20%	i	?
O=C(O)C(=Cc1cc2c(cc1[N+](=O)[O-])OCO2)c1cc2c(cc1Br)OCO2	i	-9%	-5%	-3%	i	1%
c1ccc2nc(-c3ccc(N4CCOCC4)cc3)ccc2c1	i	5%	4%	-9%	i	-182%[0.0737 µM]
O=S(=O)(Nc1ccc(S(=O)(=O)Nc2ccccc2)cc1)c1ccccc1	i	4%	13%	2%	i	22%
O=C(NCC1CCCO1)c1ccc(Cl)c(S(=O)(=O)N2CCCCC2)c1 (stereo not given)	nt	-7%	3%	-7%	nt	-8%
Nc1nonc1C(=O)NCCNCc1ccccc1F	i	nt	nt	nt	i	nt
CCc1nc2ccc(C(=O)NC3CCN(Cc4ccccc4)CC3)cn2c1N(CC)Cc1cccc(Br)c1	?	23µM*	?	nt	8.2µM*	nt
COc1ccc(NC(=O)Cn2nnc(-c3ccccc3NC(=O)c3ccco3)n2)cc1	4.1µM*	?	?	?	?	10µM*
Fc1cccc(F)c1-n1c(CN2CCOCC2)csc1=S	i	2%	4%	25%	i	1%
NC(=O)CCCn1c(C(=O)c2cc(Cl)c(N)c(Cl)c2)c2ccc([N+](=O)[O-])cc2[n+]1[O-]	?	?	-23%	21µM*	i	16µM*
COc1ccc(C=CC(=O)c2ccc(OC)c(OC)c2)cc1O	?	21µM*	-11%	nt	?	nt
C=CCC[C@@H](Cc1ccc(F)cc1)C(=O)OC[C@@H](NC(=O)[C@@H](CC=C)CC(=O)N(CCO)Cc1ccccc1)c1ccccc1	?	?	21µM*	25%	?	?
CN(C)C(=O)c1ccc(SC(=S)NCc2ccccc2)cc1	6.5µM*	1%	?	nt	?	nt
O=C1c2ccccc2C(=O)c2c1oc(C(F)(F)F)c2C(=O)c1ccccc1	4.6µM*	23µM*	?	4.1µM*	7.3µM*	4.6µM*
CCOC(=O)/C(C#N)=N/Nc1ccc(S(=O)(=O)N2CCc3ccccc32)cc1	?	-25%	?	3%	i	?
Cc1nnc(SCc2nnc(-c3cccs3)o2)n1C1CCCCC1	i	1%	5%	-34%	?	1%
CCOC(=O)c1cc(C#N)c(SCc2ccc(C#N)cc2)nc1C	i	-17%	-1%	-1%	2.3µM*	26%
O=C(CSc1nnc(-c2c[nH]c3ccccc23)n1CC1CCCO1)Nc1ccc2c(c1)OCCO2 (stereo not given)	i	-1%	1%	0%	i	29µM*
Cc1ccccc1NC(=O)Cc1nc(COC(=O)c2nc(Cl)ccc2Cl)cs1	i	-4%	0%	-1%	i	-2%
COc1ccccc1NC(=O)CN(C)S(=O)(=O)c1cc(C)ccc1OC	i	-2%	3%	-2%	21µM*	3%
O=c1[nH]c(NCCO)nc2ncn(Cc3ccccc3)c12	i	9%	19%	-4%	i	-1%
Cc1ccc(S(=O)(=O)Nc2ccc(C(=O)N3CCCC3)cc2)cc1	i	8%	4%	-7%	?	-33%
N#Cc1ccc(NC(=O)Cn2cnc(S(=O)(=O)N3CCOCC3)c2)cc1	i	16%	8%	-10%	?	-1%
Cc1nc2cc(-c3cccs3)nn2c(NCC(C)(C)CN(C)C)c1C	i	1%	0%	7%	i	2%
SMILES	KB-3-1 cytotox	HT1080 IDH1KD tx	HT1080NT lethal	SW480 rerep	KB-V1 cytotox	MCF10A rerep
CCOC(=O)[C@]12Cc3c(cc(OC)c(OC)c3OC)[C@H]1N(Cc1ccccc1)C(=O)c1cc(OC)ccc12	4.6µM*	?	18µM*	nt	?	nt
C/C(=N\NC(N)=S)c1ccc(Cl)s1	16µM*	-10%	0%	?	6.5µM*	?
O=C1OC(c2cccc([N+](=O)[O-])c2)C2(CCCC2)C(=O)C12CCCCC2 (stereo not given)	i	16µM*	?	?	?	?
O=C(N/N=C/c1ccc(Br)cc1)c1ccccc1-n1cccc1	?	11µM*	?	13µM*	15µM*	?
O=C(CSc1nnc(-c2cccc(S(=O)(=O)N3CCCCC3)c2)o1)c1ccc[nH]1	i	-11%	-11%	0%	i	-1%
CCOC(=O)C1CCCN(S(=O)(=O)c2cc(OCC(=O)NC3CCCCC3)c(C)cc2Cl)C1 (stereo not given)	i	-9%	-3%	2%	16µM*	10%
CCSc1nc2c(c(=O)[nH]c(=O)n2C)n1Cc1ccc(Cl)cc1	?	-10%[9.24 µM]	-8%	0%	7.3µM*	5%
COC(=O)c1cc(=O)nc2sc3cc(OC)ccc3n12	i	18%	17%	5%	i	10%
CCc1ccc(S(=O)(=O)N2c3ccc(C)cc3C3CN(C)CCC32)cc1 (stereo not given)	i	-2%	-3%	3%	21µM*	?
Oc1ccc(C2=NNC(=NCc3ccc4c(c3)OCO4)SC2)c(O)c1	2.6µM*	?	21µM*	15µM*	7.3µM*	12µM*
Cn1c(C(=O)N(Cc2ccccc2)Cc2ccccn2)cc2sccc21	i	?	?	-6%	i	1%
Cc1cc(C)c(S(=O)(=O)ON2C(=O)c3ccccc3C2=O)cc1C	i	10µM*	?	?	i	7.3µM*
Cc1noc(C)c1C(=O)OCC(=O)c1c[nH]c2ccccc12	i	1%	0%	1%	i	0%
CC(C)Sc1nc(N2CCOCC2)c2c(c1C#N)CC(C)(C)SC2	?	-3%	-2%	-6%	6.5µM*	?
O=C(O)c1ccc2oc(=O)c(S(=O)(=O)c3ccc(F)cc3)cc2c1	i	-11%	-9%	9%	i	6%
CNc1nc(NCc2ccc(C)cc2C)c2sccc2n1	i	?	?	nt	?	nt
O=C(NCCN1CCCC1)c1ccccc1Cl	i	6%	-6%	-13%	i	-2%
Cc1ccc(C)c(N2CCN(C(=O)CCS(=O)(=O)c3cc4c(cc3Cl)NC(=O)CO4)CC2)c1	?	nt	nt	nt	16µM*	nt
CCN(C(=O)COC(=O)CN(C)S(=O)(=O)c1ccc(NC(C)=O)cc1)C1CCS(=O)(=O)C1 (stereo not given)	nt	9%	-2%	1%	nt	-2%
COc1ccc(OC)c(S(=O)(=O)Nc2ccc(-c3ccc4nncn4n3)cc2)c1	18µM*	16µM*	23µM*	8%	i	?
Cc1csc2nc(O)c(C(=O)NC3CCCCC3)c(=O)n12	i	1%	-8%	15%	21µM*	7%
Cc1cccc(OCC(=O)Nc2ccc(N3CCN(C(=O)c4ccco4)CC3)cc2)c1C	i	-12%	-24%	-1%	i	7%
